# In PubChem BioAssay (NCATS):
# Unmarked numbers belong to inactive results. Results filed as inconclusive are left out. A call without a number means that no potency is given here. The source made the active and inactive calls. The call rests on the fitted dose curve; in most records, active means well fitted curve in the direction sought with a large enough effect; inconclusive means small, poorly fitted or top-dose-only effect, or another doubt; inactive means no such curve, though single readings can be large; an effect the other way counts as inactive or inconclusive.
# Tests used:
# [1] = tested on: Zika virus NS2B-NS3 protease (linked construct); experiment: Primary screen NINDS Rhodamine qHTS for Zika virus inhibitors (AID 1347160); further: nearly all actives have a fitted effect of over 55% in size
# Method in brief: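 Aprotinin served as in-plate control. Conditions: 25 nM linked NS2B-NS3, pH 8.0 Tris buffer, titrated compounds, 15 min preincubation and 15 min reaction with 1.5 microM Rhod110 substrate at room temperature.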
# [2] = molecular target: Calcium and integrin-binding protein 1 (Homo sapiens) (UniProt Q99828); experiment: Primary qHTS for Identification of Calcium Integrin Binding Protein 1 (CIB1) Competitor (AID 1508620);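 further: GST tagged CIB1 binding a fluorescein labelled alphaIIb integrin peptide tracer; top concentration of the series differs between compounds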
# Sequence of Calcium and integrin-binding protein 1 (Homo sapiens) (Q99828 whole entry, looked up): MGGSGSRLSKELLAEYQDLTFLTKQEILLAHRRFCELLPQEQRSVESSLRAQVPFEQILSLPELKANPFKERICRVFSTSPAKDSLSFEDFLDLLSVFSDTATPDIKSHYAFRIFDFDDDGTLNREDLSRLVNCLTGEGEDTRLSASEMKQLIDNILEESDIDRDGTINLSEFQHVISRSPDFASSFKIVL
# Method in brief: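 CIB1-GST (1 uM final) and compound incubated 15 min at room temperature before adding FITC-alphaIIb peptide tracer (100 nM final). Competition for binding read by fluorescence polarization (ex 480, em 540) after another 15 min at room temperature.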
# [3] = Primary qHTS for inhibitors of nuclear receptor binding SET domain protein 2 (NSD2) in an isogenic RCH-ACV NSD2 p.E1099K mutant (9B) (AID 1645876); further: nearly all actives have a fitted effect of over 70% in size; further: potency means the concentration at half of the fitted maximal effect
# [4] = molecular target: Glutathione peroxidase 1 (Homo sapiens) (UniProt P07203); experiment: Primary qHTS Assay for Inhibitors of Recombinant Selenoprotein Glutathione Peroxidase 1 (GPX1) (AID 1845191); further: nearly all actives have a fitted effect of over 65% in size
# Sequence of Glutathione peroxidase 1 (Homo sapiens) (P07203 whole entry, looked up): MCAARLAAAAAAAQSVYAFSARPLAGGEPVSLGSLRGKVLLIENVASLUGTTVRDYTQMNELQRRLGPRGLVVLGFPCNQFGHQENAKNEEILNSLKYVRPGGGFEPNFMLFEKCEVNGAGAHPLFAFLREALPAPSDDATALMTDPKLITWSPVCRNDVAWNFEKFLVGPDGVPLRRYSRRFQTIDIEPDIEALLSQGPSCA
# Method in brief: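 NADPH consumption tracked by fluorescence at 340/450 nm between t=0 and t=15 min, room temperature. Final mix: 10 nM GPX1, 100 nM glutathione reductase, 1 mM GSH, 0.5 mM NADPH, 0.5 mM cumene hydroperoxide, 0.01% BSA; 30 min compound–enzyme preincubation.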
# [5] = molecular target: Phospholipid hydroperoxide glutathione peroxidase GPX4 (Homo sapiens) (UniProt P36969); experiment: Primary qHTS Assay for Inhibitors of Recombinant Selenoprotein Glutathione Peroxidase 4 (GPX4) (AID 1845192); further: nearly all actives have a fitted effect of over 65% in size; further: potency means the concentration at half of the fitted maximal effect
# Sequence of Phospholipid hydroperoxide glutathione peroxidase GPX4 (Homo sapiens) (P36969 whole entry, looked up): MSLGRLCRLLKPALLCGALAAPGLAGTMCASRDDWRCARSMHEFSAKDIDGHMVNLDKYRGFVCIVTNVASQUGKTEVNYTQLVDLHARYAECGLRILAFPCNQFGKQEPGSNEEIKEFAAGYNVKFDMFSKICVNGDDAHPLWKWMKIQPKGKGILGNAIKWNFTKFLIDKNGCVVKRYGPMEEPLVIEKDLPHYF
# Method in brief: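 NADPH consumption followed by fluorescence at 340/450 nm, t=0 and after 15 min at room temperature. Reaction started with cumene hydroperoxide (0.5 mM final) after 30 min compound–GPX4 preincubation; final 200 nM GPX4, 100 nM GR, 1 mM GSH, 0.5 mM NADPH.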
# [6] = molecular target: Luciferin 4-monooxygenase (Photinus pyralis) (UniProt P08659); experiment: Primary firefly luciferase (FLuc) qHTS assay for identification of artifact compounds. (AID 1845220); settings: outcome: dose series up to 54.1 µM unless noted; further: nearly all actives have a fitted effect of over 60% in size
# Method in brief: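 FLuc 10 nM; luciferin 10 uM; ATP 10 uM; Tris-acetate pH 7.6, Mg-acetate 10 mM; 15 min RT preincubation; 5 min reaction; luminescence.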
# [7] = Primary fluorescence-based thiol-reactive (MSTI) qHTS assay for identification of artifact compounds. (AID 1845221);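 further: thiol-reactive compounds lower the probe fluorescence signal; nearly all actives have a fitted effect of over 65% in size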
# Method in brief: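 MSTI probe at 4 uM final in 2% DMSO/PBS pH 7.4; compounds, 1 h at room temperature in dark. Fluorescence Ex/Em 525/598 nm, normalised to Acetyl-MSTI and MSTI, fitted to 4-parameter Hill.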
# [8] = tested on: Nanoluciferase (engineered Oplophorus gracilirostris luciferase); experiment: Primary Nanoluciferase (NLuc) qHTS assay for identification of artifact compounds. (AID 1845222); further: potency means the concentration at half of the fitted maximal effect;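 on activity, negative = inhibition: NLuc secreted into diluted conditioned medium of S16 cells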
# Method in brief: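 NLuc from S16 cell medium (1:55) plus test compounds, 15 min, room temperature. Luminescence after Nano-Glo (1:100) addition, 5 min.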
# [9] = Primary redox qHTS assay for identification of artifact compounds. (AID 1845223)
# Method in brief: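 Redox-cycling detection via DTT (250 uM final) oxidation coupled to Amplex Red (25 uM)/HRP (250 mU/mL) in HBSS. 15 min preincubation plus 30 min after DTT, room temperature. Ex/Em 525/598 nm; 4-parameter Hill fit against DMSO and 10 uM DA3003.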
# HaCat = experiment: Cytotoxic Profiling of Annotated Libraries Using Quantitative High-Throughput Screening (AID 1296008); settings: Five cell lines viability, CellTiter-Glo ATP luminescence, 48-72 h; max response: stronger effect = lower value; further: nearly all actives have a fitted effect of over 60% in size; further: potency means the concentration at half of the fitted maximal effect
# Method in brief: (§1)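 Cytotoxicity was measured as CellTiter-Glo ATP luminescence, read after 10 min at room temperature. Compound treatment of the cells lasted 48 or 72 hr at 37 degrees Celsius in a qHTS format.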
# KB-3-1 = experiment: as above; settings: Five cell lines viability, CellTiter-Glo ATP luminescence, 48-72 h; max response: stronger effect = lower value
# Method in brief: as §1
# CASKI = experiment: Primary qHTS to identify gynecologic anti-cancer compounds using libraries of approved drugs and bioactive compounds (AID 1345084); settings: Gynecologic cancer cell panel viability, ATPlite luminescence, 48 h; series mostly up to 57.5 µM; further: nearly all actives have a fitted effect of over 55% in size; further: potency means the concentration at half of the fitted maximal effect
# Method in brief: (§2)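 Cells, 1,000 per well, plated 16 h, then exposed 48 h at 37 C to compounds. Viability by ATPlite luminescence after 15 min at room temperature.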
# JEG-3 = experiment: as above; settings: Gynecologic cancer cell panel viability, ATPlite luminescence, 48 h; series mostly up to 57.5 µM
# Method in brief: as §2
# OV90 = experiment: as above; settings: Gynecologic cancer cell panel viability, ATPlite luminescence, 48 h; series mostly up to 57.5 µM
# Method in brief: as §2
# Tov-21-G = experiment: as above; settings: Gynecologic cancer cell panel viability, ATPlite luminescence, 48 h; series mostly up to 57.5 µM
# Method in brief: as §2
# [10] = P-glycoprotein substrates identified in KB-8-5-11 adenocarcinoma cell line, qHTS therapeutic library screen (AID 1346987); further: nearly all actives have a fitted effect of over 65% in size; further: potency means the concentration at half of the fitted maximal effect
# Method in brief: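 Human cervical adenocarcinoma KB-8-5-11 cells, selected in colchicine to over-express P-gp and assayed without it, were exposed for 72 h to titrated compounds. An ATP-based luminescent viability signal gave AC50.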
smiles,measurement,setting,value
N#Cc1ccccc1-c1cc(-c2ccccn2)cn(-c2ccccc2)c1=O,Potency,[1],inactive
same,Potency,[2],inactive
same,Potency,[3],inactive
same,Potency,[4],inactive
same,Potency,[5],25.5 µM (active)
same,outcome,[6],inactive
same,Potency,[7],inactive
same,Potency,[8],10.7 µM (active)
same,Potency,[9],inactive
same,max response,HaCat,1.04%
same,max response,KB-3-1,-4.86%
same,Potency,CASKI,inactive
same,Potency,JEG-3,inactive
same,Potency,OV90,inactive
same,Potency,Tov-21-G,inactive
C[C@H]1CN(Cc2ccc(CC(=O)N3CCC(Nc4cccc(F)c4)CC3)cc2)CCN1,Potency,[1],inactive
same,Potency,[2],inactive
same,Potency,[4],inactive
same,Potency,[5],inactive
same,outcome,[6],inactive
same,Potency,[7],inactive
same,Potency,[8],inactive
same,Potency,[9],inactive
same,max response,KB-3-1,-18.3%
same,Potency,CASKI,inactive
same,Potency,JEG-3,inactive
same,Potency,OV90,inactive
same,Potency,Tov-21-G,inactive
COc1ccc(CC2C(=O)NC(C)C(=O)N(C)C3Cc4ccc(cc4)Oc4cc(ccc4OC4OC(CO)C(O)C(O)C4O)CC(C(=O)NC(C)C(=O)NC(CCC(=O)O)C(=O)N2C)N(C)C3=O)cc1 (centres undefined),"activity change, negative = cytotoxicity",[10],-22.7% [at 9.29 µM]
same,Potency,[1],inactive
same,Potency,[2],inactive
same,Potency,[3],5.48 µM (active)
same,Potency,[4],inactive
same,Potency,[5],inactive
same,"activity change, negative = inhibition",[6],-19.1% [at 11.6 µM]
same,"activity change, negative = thiol reactive",[7],-0.882% [at 11.5 µM]
same,"activity, negative = inhibition",[8],-15.7% [at 11.6 µM]
same,outcome,HaCat,inactive
same,max response,KB-3-1,-29.6%
same,"activity change, negative = cytotoxicity",CASKI,-30.7% [at 11.6 µM]
same,"activity change, negative = cytotoxicity",JEG-3,-7.62% [at 11.6 µM]
same,"activity change, negative = cytotoxicity",OV90,-30.8% [at 11.6 µM]
CC1CCCCCC(=O)c2c(O)cc(O)cc2CC(=O)O1 (centres undefined),Potency,[10],inactive
same,Potency,[1],inactive
same,Potency,[4],inactive
same,Potency,[5],inactive
same,outcome,[6],inactive
same,Potency,[7],inactive
same,Potency,[8],inactive
same,Potency,[9],inactive
same,outcome,HaCat,inactive
same,max response,KB-3-1,-18.6%
same,Potency,CASKI,inactive
same,Potency,JEG-3,inactive
same,Potency,OV90,inactive
same,Potency,Tov-21-G,inactive
C=C(CO)[C@@]12O[C@@H]1[C@@]1(C)C(=CC2=O)CC[C@@H](O)[C@@H]1C,Potency,[10],13 µM (active)
same,Potency,[1],inactive
same,Potency,[2],inactive
same,Potency,[3],12.9 µM (active)
same,Potency,[4],inactive
same,Potency,[5],inactive
same,Potency,[7],inactive
same,Potency,[8],inactive
same,Potency,[9],inactive
same,outcome,HaCat,inactive
same,Potency,CASKI,inactive
same,Potency,JEG-3,inactive
CCCCn1cc(C(=O)c2cccc3ccccc23)c2ccccc21,Potency,[10],inactive
same,Potency,[1],inactive
same,Potency,[2],inactive
same,Potency,[3],inactive
same,Potency,[4],inactive
same,Potency,[5],inactive
same,outcome,[6],inactive
same,Potency,[7],inactive
same,Potency,[8],inactive
same,Potency,[9],inactive
same,outcome,HaCat,inactive
same,max response,KB-3-1,-16.1%
same,Potency,CASKI,inactive
same,Potency,JEG-3,inactive
same,Potency,OV90,inactive
same,Potency,Tov-21-G,inactive
CCC1(O)CCC2C3CCC4=CC(=O)CCC4C3CCC21CC (centres undefined),Potency,[1],inactive
same,Potency,[3],20.5 µM (active)
same,Potency,[4],inactive
same,Potency,[5],inactive
same,outcome,[6],inactive
same,Potency,[7],inactive
same,Potency,[8],inactive
same,Potency,[9],inactive
same,outcome,HaCat,inactive
same,max response,KB-3-1,-10.9%
same,Potency,CASKI,inactive
same,Potency,JEG-3,inactive
same,Potency,OV90,inactive
same,Potency,Tov-21-G,inactive
Cc1ccc(-n2nccn2)c(C(=O)N2CCN(c3nc4cc(Cl)ccc4o3)CCC2C)c1 (centres undefined),Potency,[1],inactive
same,Potency,[2],inactive
same,Potency,[3],16.3 µM (active)
same,Potency,[5],inactive
same,Potency,[7],inactive
same,Potency,[8],inactive
same,outcome,HaCat,inactive
same,Potency,CASKI,inactive
same,Potency,JEG-3,inactive
same,Potency,OV90,inactive
same,Potency,Tov-21-G,inactive
CC(C)C(=O)O[C@H]1[C@@H]2[C@H](C)C(=O)O[C@@H]2C[C@@H](C)[C@@H]2C=CC(=O)[C@]21C,Potency,[10],16.1 µM (active)
same,Potency,[1],inactive
same,Potency,[2],inactive
same,Potency,[3],3.58 µM (active)
same,Potency,[4],inactive
same,Potency,[5],inactive
same,outcome,[6],inactive
same,Potency,[7],inactive
same,Potency,[8],inactive
same,Potency,[9],inactive
same,Potency,JEG-3,10 µM (active)
same,Potency,Tov-21-G,10 µM (active)
COc1ccc(C(C)(C)C)cc1CN[C@H]1C2CCN(CC2)[C@H]1C(c1ccccc1)c1ccccc1,Potency,[10],18.4 µM (active)
same,Potency,[1],inactive
same,Potency,[2],inactive
same,Potency,[3],6.49 µM (active)
same,Potency,[4],inactive
same,Potency,[5],inactive
same,Potency,[7],inactive
same,Potency,[8],inactive
same,Potency,[9],inactive
same,Potency,HaCat,18.4 µM (active)
same,Potency,CASKI,inactive
same,Potency,JEG-3,inactive
same,Potency,OV90,inactive
same,Potency,Tov-21-G,inactive
COC[C@]12CN(C)C3C4[C@H](OC)[C@H]1C3(C(OC)C[C@H]2O)[C@H]1C[C@@]2(O)[C@H](OC(=O)c3ccccc3)[C@@H]1[C@]4(O)[C@@H](O)[C@@H]2OC (some centres undefined),Potency,[1],inactive
same,Potency,[2],inactive
same,Potency,[3],inactive
same,Potency,[4],inactive
same,Potency,[5],inactive
same,outcome,[6],inactive
same,Potency,[7],inactive
same,Potency,[8],inactive
same,Potency,[9],inactive
same,max response,HaCat,-14.8%
same,max response,KB-3-1,-0.453%
OC(CNc1ccccc1)Cn1c2ccc(Br)cc2c2cc(Br)ccc21 (centres undefined),Potency,[4],inactive
same,Potency,[5],inactive
same,outcome,[6],inactive
same,Potency,[8],inactive
same,Potency,[9],inactive
same,max response,HaCat,-16%
same,max response,KB-3-1,-15.3%
same,Potency,JEG-3,inactive
same,Potency,OV90,inactive
same,Potency,Tov-21-G,inactive
CCCCCn1cc(C(=O)Cc2ccccc2OC)c2ccccc21,Potency,[1],inactive
same,Potency,[2],inactive
same,Potency,[4],inactive
same,Potency,[5],inactive
same,outcome,[6],inactive
same,Potency,[7],inactive
same,Potency,[8],inactive
same,Potency,[9],inactive
same,max response,HaCat,-10.3%
same,Potency,CASKI,inactive
same,Potency,JEG-3,inactive
same,Potency,OV90,inactive
same,Potency,Tov-21-G,inactive
